Activity calls are given as the source filed them. Rule for the calls: active = hit-call score of the fitted dose curve at least 0.9, where 1 is the maximum; inactive = score below 0.9.

Read-out in the first assay: Thrombomodulin, THBD (gene 7056)
In words: BSK_3C_Thrombomodulin: BioMAP Diversity Plus: 3C Assay for Thrombomodulin Biomarker Activity (AID 2283029). Particulars: primary human endothelial cells (HUVEC); actives raise or lower the signal. In short, it runs like this:
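HUVEC, 3C conditions; compound 24 h; thrombomodulin by ELISA; bidirectional curve fit vs DMSO baseline; parallel SRB total-protein staining for cytotoxicity.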
`Cc1ccc2nc3sc(=O)sc3nc2c1`: the outcome was inactive.
With `OC(Cc1ccccc1Cl)(Cn1cncn1)C1(Cl)CC1` (stereo not drawn), the outcome was inactive.
In the case of `Cc1ccccc1OP(=O)(Oc1ccccc1)Oc1ccccc1`, the result was inactive.
Consider `O=[N+]([O-])c1cccc2ccccc12`, for which the result was inactive.
Regarding `Oc1c(Cl)cc(Cl)cc1Cl`, the result was inactive.
For `CCOC(=O)CCN(SN(C)C(=O)Oc1cccc2c1OC(C)(C)C2)C(C)C`, the result was inactive.
For the compound `OC(Cc1ccccc1Cl)(Cn1[nH]cnc1=S)C1(Cl)CC1` (stereo not drawn), the result was inactive.
Regarding `CCOP(=O)(OCC)SCCSCC`, the result was inactive.
On to `N#CCCC(Br)(C#N)CBr` (stereo not drawn), for which the result was inactive.
For the compound `Cc1cc(C(C)(C)c2ccc(O)c(C)c2)ccc1O`, the outcome was inactive.
Turning to `O=C(O)COc1cc(Cl)c(Cl)cc1Cl`, the result was inactive.
As for `O=[N+]([O-])c1ccc(Nc2ccccc2)cc1`, the outcome was inactive.
As to `Cc1ccccc1OP(=O)(Oc1ccccc1C)Oc1ccccc1C`, the outcome was inactive.
In the case of `CCOC(=O)C(SP(=S)(OC)OC)c1ccccc1` (stereo not drawn), the outcome was inactive.
The term AC50 denotes the concentration at which the activity in the assay is half-maximal. On to `CC(C)(C)c1cc([N+](=O)[O-])cc(C(C)(C)C)c1O`, for which the AC50 is 0.0473 µM (active).
As to `CC1(C)[C@H](C(=O)O[C@H](C#N)c2cccc(Oc3ccccc3)c2)[C@@H]1/C=C(\Cl)C(F)(F)F`, the result was inactive.
Take `c1ccc(-c2cccc(-c3ccccc3)c2)cc1`: the result was inactive.
Same read-out and setting: to `Cc1ccc(OP(=O)(Oc2ccc(C)cc2C)Oc2ccc(C)cc2C)c(C)c1` belongs “inactive”; to `CC(C)(C)c1ccccc1O`, “inactive”.
On to `O=S(=O)(C(Cl)(Cl)Cl)C(Cl)(Cl)Cl`, for which the AC50 was 10.1 µM (active).
On to `C=CC(Cl)CCl` (stereo not drawn), for which the result was inactive.
Take `CCOP(=O)(OCC)OC(=CCl)c1ccc(Cl)cc1Cl`: the result was inactive.
Turning to `COc1ccccc1N`, the result was inactive.
`CCN(CC)C(=O)C(Cl)=C(C)OP(=O)(OC)OC`: the result was inactive.
Regarding `CC(C=O)Cc1ccc2c(c1)OCO2` (stereo not drawn), the result was inactive.
Turning to `OCCN(CCO)CCO`, the outcome was inactive.
Turning to `[Cl][Sn]([c]1ccccc1)([c]1ccccc1)[c]1ccccc1`, the AC50 is 5 µM (active).
Consider `C#CCOC(=O)/C=C(C)/C=C/CC(C)CCCC(C)C` (stereo not drawn), for which the result was inactive.
Regarding `CN(C)C(=S)S`, the result was inactive.
Still for that read-out and setting: for `CC(C)=CC1C(C(=O)OCc2cccc(Oc3ccccc3)c2)C1(C)C` (stereo not drawn) the value was “inactive”; for `CCOP(=S)(OCC)OP(=S)(OCC)OCC`, “inactive”.
For `O=S(=O)(c1ccc(Cl)cc1)c1cc(Cl)c(Cl)cc1Cl`, the outcome was inactive.
The same measure, in the same setting: to `Cc1cc(C)cc(C)c1` belongs “inactive”.

Read-out in another assay: Urokinase-type plasminogen activator receptor (uPAR), PLAUR (gene 5329)
The assay is described as follows: BSK_4H_uPAR: BioMAP Diversity Plus: 4H Assay for Urokinase-type plasminogen activator receptor (uPAR) Biomarker Activity (AID 2283030). Particulars: primary human endothelial cells (HUVEC); actives raise or lower the signal. The method in brief: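 Human umbilical vein endothelial cells in the 4H system, 24 h after chemical dosing. Cell-surface uPAR measured by ELISA, fitted in both directions versus DMSO; cytotoxicity checked by SRB total protein in parallel cultures.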
In the case of `Cc1ccc2nc3sc(=O)sc3nc2c1`, the AC50 is 6.39 µM (active).
Take `OC(Cc1ccccc1Cl)(Cn1cncn1)C1(Cl)CC1` (stereo not drawn): the outcome was inactive.
Take `Cc1ccccc1OP(=O)(Oc1ccccc1)Oc1ccccc1`: the AC50 is 32.2 µM (active).
Regarding `O=[N+]([O-])c1cccc2ccccc12`, the result was inactive.
As for `Oc1c(Cl)cc(Cl)cc1Cl`, the outcome was inactive.
Regarding `CCOC(=O)CCN(SN(C)C(=O)Oc1cccc2c1OC(C)(C)C2)C(C)C`, the result was inactive.
Consider `OC(Cc1ccccc1Cl)(Cn1[nH]cnc1=S)C1(Cl)CC1` (stereo not drawn), for which the AC50 was 20 µM (active).
With `CCOP(=O)(OCC)SCCSCC`, the outcome was inactive.
On to `N#CCCC(Br)(C#N)CBr` (stereo not drawn), for which the AC50 is 8.75 µM (active).
`Cc1cc(C(C)(C)c2ccc(O)c(C)c2)ccc1O`: the AC50 was 15.3 µM (active).
With `O=C(O)COc1cc(Cl)c(Cl)cc1Cl`, the outcome was inactive.
With `O=[N+]([O-])c1ccc(Nc2ccccc2)cc1`, the result was inactive.
On to `Cc1ccccc1OP(=O)(Oc1ccccc1C)Oc1ccccc1C`, for which the AC50 is 11.7 µM (active).
Still for that read-out and setting: for `CCOC(=O)C(SP(=S)(OC)OC)c1ccccc1` (stereo not drawn) the value was 20 µM (active).
As to `CC(C)(C)c1cc([N+](=O)[O-])cc(C(C)(C)C)c1O`, the result was inactive.
For the compound `CC1(C)[C@H](C(=O)O[C@H](C#N)c2cccc(Oc3ccccc3)c2)[C@@H]1/C=C(\Cl)C(F)(F)F`, the result was inactive.
The same measure, in the same setting: to `c1ccc(-c2cccc(-c3ccccc3)c2)cc1` belongs “inactive”.
For `Cc1ccc(OP(=O)(Oc2ccc(C)cc2C)Oc2ccc(C)cc2C)c(C)c1`, the result was inactive.
Take `CC(C)(C)c1ccccc1O`: the result was inactive.
With `O=S(=O)(C(Cl)(Cl)Cl)C(Cl)(Cl)Cl`, the AC50 was 1.45 µM (active).
In the case of `C=CC(Cl)CCl` (stereo not drawn), the result was inactive.
As to `CCOP(=O)(OCC)OC(=CCl)c1ccc(Cl)cc1Cl`, the AC50 was 30.8 µM (active).
Regarding `COc1ccccc1N`, the outcome was inactive.
The same measure, in the same setting: to `CCN(CC)C(=O)C(Cl)=C(C)OP(=O)(OC)OC` belongs “inactive”.
In the case of `CC(C=O)Cc1ccc2c(c1)OCO2` (stereo not drawn), the outcome was inactive.
On to `OCCN(CCO)CCO`, for which the result was inactive.
Regarding `[Cl][Sn]([c]1ccccc1)([c]1ccccc1)[c]1ccccc1`, the AC50 was 0.205 µM (active).
With `C#CCOC(=O)/C=C(C)/C=C/CC(C)CCCC(C)C` (stereo not drawn), the result was inactive.
On the same count and under the same terms, to `CN(C)C(=S)S` belongs “inactive”; to `CC(C)=CC1C(C(=O)OCc2cccc(Oc3ccccc3)c2)C1(C)C` (stereo not drawn), “inactive”.
Turning to `CCOP(=S)(OCC)OP(=S)(OCC)OCC`, the AC50 was 32.3 µM (active).
`O=S(=O)(c1ccc(Cl)cc1)c1cc(Cl)c(Cl)cc1Cl`: the outcome was inactive.
In the case of `Cc1cc(C)cc(C)c1`, the outcome was inactive.

Read-out in another assay: Vascular endothelial growth factor receptor 2 (Homo sapiens) (UniProt P35968)
In words: BSK_4H_VEGFRII: BioMAP Diversity Plus: 4H Assay for Vascular endothelial growth factor receptor 2 (VEGFR2) Biomarker Activity (AID 2283031).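 For AC50: cell-surface VEGFR2 protein level quantified by ELISA.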 Particulars: primary human endothelial cells (HUVEC); actives raise or lower the signal. In short, it runs like this: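 Primary human umbilical vein endothelial cells (4H system), 24 h exposure; cell-surface VEGFR2 measured by ELISA. Bidirectional fitting versus DMSO; cytotoxicity checked in parallel by SRB total-protein staining.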
Consider `Cc1ccc2nc3sc(=O)sc3nc2c1`, for which the AC50 is 9.18 µM (active).
For the compound `OC(Cc1ccccc1Cl)(Cn1cncn1)C1(Cl)CC1` (stereo not drawn), the result was inactive.
Take `Cc1ccccc1OP(=O)(Oc1ccccc1)Oc1ccccc1`: the AC50 is 20 µM (active).
As for `O=[N+]([O-])c1cccc2ccccc12`, the outcome was inactive.
As for `Oc1c(Cl)cc(Cl)cc1Cl`, the outcome was inactive.
For the compound `CCOC(=O)CCN(SN(C)C(=O)Oc1cccc2c1OC(C)(C)C2)C(C)C`, the outcome was inactive.
Regarding `OC(Cc1ccccc1Cl)(Cn1[nH]cnc1=S)C1(Cl)CC1` (stereo not drawn), the AC50 is 20 µM (active).
Take `CCOP(=O)(OCC)SCCSCC`: the outcome was inactive.
Consider `N#CCCC(Br)(C#N)CBr` (stereo not drawn), for which the AC50 is 5.39 µM (active).
For the compound `Cc1cc(C(C)(C)c2ccc(O)c(C)c2)ccc1O`, the result was inactive.
On to `O=C(O)COc1cc(Cl)c(Cl)cc1Cl`, for which the outcome was inactive.
In the case of `O=[N+]([O-])c1ccc(Nc2ccccc2)cc1`, the outcome was inactive.
In the case of `Cc1ccccc1OP(=O)(Oc1ccccc1C)Oc1ccccc1C`, the AC50 is 9.28 µM (active).
Consider `CCOC(=O)C(SP(=S)(OC)OC)c1ccccc1` (stereo not drawn), for which the outcome was inactive.
`CC(C)(C)c1cc([N+](=O)[O-])cc(C(C)(C)C)c1O`: the result was inactive.
`CC1(C)[C@H](C(=O)O[C@H](C#N)c2cccc(Oc3ccccc3)c2)[C@@H]1/C=C(\Cl)C(F)(F)F`: the result was inactive.
In the case of `c1ccc(-c2cccc(-c3ccccc3)c2)cc1`, the AC50 was 11 µM (active).
As to `Cc1ccc(OP(=O)(Oc2ccc(C)cc2C)Oc2ccc(C)cc2C)c(C)c1`, the outcome was inactive.
As for `CC(C)(C)c1ccccc1O`, the outcome was inactive.
Consider `O=S(=O)(C(Cl)(Cl)Cl)C(Cl)(Cl)Cl`, for which the AC50 is 0.327 µM (active).
Consider `C=CC(Cl)CCl` (stereo not drawn), for which the result was inactive.
For the compound `CCOP(=O)(OCC)OC(=CCl)c1ccc(Cl)cc1Cl`, the AC50 is 28.7 µM (active).
`COc1ccccc1N`: the outcome was inactive.
With `CCN(CC)C(=O)C(Cl)=C(C)OP(=O)(OC)OC`, the result was inactive.
In the case of `CC(C=O)Cc1ccc2c(c1)OCO2` (stereo not drawn), the result was inactive.
Regarding `OCCN(CCO)CCO`, the result was inactive.
`[Cl][Sn]([c]1ccccc1)([c]1ccccc1)[c]1ccccc1`: the outcome was inactive.
`C#CCOC(=O)/C=C(C)/C=C/CC(C)CCCC(C)C` (stereo not drawn): the AC50 is 31.5 µM (active).
Take `CC(C)=CC1C(C(=O)OCc2cccc(Oc3ccccc3)c2)C1(C)C` (stereo not drawn): the result was inactive.
The same measure, in the same setting: for `CCOP(=S)(OCC)OP(=S)(OCC)OCC` the value was “inactive”; for `O=S(=O)(c1ccc(Cl)cc1)c1cc(Cl)c(Cl)cc1Cl`, “inactive”.
On the same count and under the same terms, for `Cc1cc(C)cc(C)c1` the value was “inactive”.

Values taken from PubChem BioAssay (EPA / NIEHS).
